The full list was thinned out, with hits kept by preference.
Dicer processing – inhibitors of human Dicer processing of pre-microRNA. Q9UPY3. cat-ELCCA pre-miR-21 Dicer processing, chemiluminescence; stronger effect = higher value. z-score at 25 µM. hit rate 6% among 47,000. AID 1347074; in the data active means z-score above about 3, passing the limit was not always enough;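 further: plate controls were vehicle for no effect and no enzyme for full effect; higher signal means more uncleaved substrate so more Dicer inhibition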
Target sequence (Q9UPY3 whole entry, looked up): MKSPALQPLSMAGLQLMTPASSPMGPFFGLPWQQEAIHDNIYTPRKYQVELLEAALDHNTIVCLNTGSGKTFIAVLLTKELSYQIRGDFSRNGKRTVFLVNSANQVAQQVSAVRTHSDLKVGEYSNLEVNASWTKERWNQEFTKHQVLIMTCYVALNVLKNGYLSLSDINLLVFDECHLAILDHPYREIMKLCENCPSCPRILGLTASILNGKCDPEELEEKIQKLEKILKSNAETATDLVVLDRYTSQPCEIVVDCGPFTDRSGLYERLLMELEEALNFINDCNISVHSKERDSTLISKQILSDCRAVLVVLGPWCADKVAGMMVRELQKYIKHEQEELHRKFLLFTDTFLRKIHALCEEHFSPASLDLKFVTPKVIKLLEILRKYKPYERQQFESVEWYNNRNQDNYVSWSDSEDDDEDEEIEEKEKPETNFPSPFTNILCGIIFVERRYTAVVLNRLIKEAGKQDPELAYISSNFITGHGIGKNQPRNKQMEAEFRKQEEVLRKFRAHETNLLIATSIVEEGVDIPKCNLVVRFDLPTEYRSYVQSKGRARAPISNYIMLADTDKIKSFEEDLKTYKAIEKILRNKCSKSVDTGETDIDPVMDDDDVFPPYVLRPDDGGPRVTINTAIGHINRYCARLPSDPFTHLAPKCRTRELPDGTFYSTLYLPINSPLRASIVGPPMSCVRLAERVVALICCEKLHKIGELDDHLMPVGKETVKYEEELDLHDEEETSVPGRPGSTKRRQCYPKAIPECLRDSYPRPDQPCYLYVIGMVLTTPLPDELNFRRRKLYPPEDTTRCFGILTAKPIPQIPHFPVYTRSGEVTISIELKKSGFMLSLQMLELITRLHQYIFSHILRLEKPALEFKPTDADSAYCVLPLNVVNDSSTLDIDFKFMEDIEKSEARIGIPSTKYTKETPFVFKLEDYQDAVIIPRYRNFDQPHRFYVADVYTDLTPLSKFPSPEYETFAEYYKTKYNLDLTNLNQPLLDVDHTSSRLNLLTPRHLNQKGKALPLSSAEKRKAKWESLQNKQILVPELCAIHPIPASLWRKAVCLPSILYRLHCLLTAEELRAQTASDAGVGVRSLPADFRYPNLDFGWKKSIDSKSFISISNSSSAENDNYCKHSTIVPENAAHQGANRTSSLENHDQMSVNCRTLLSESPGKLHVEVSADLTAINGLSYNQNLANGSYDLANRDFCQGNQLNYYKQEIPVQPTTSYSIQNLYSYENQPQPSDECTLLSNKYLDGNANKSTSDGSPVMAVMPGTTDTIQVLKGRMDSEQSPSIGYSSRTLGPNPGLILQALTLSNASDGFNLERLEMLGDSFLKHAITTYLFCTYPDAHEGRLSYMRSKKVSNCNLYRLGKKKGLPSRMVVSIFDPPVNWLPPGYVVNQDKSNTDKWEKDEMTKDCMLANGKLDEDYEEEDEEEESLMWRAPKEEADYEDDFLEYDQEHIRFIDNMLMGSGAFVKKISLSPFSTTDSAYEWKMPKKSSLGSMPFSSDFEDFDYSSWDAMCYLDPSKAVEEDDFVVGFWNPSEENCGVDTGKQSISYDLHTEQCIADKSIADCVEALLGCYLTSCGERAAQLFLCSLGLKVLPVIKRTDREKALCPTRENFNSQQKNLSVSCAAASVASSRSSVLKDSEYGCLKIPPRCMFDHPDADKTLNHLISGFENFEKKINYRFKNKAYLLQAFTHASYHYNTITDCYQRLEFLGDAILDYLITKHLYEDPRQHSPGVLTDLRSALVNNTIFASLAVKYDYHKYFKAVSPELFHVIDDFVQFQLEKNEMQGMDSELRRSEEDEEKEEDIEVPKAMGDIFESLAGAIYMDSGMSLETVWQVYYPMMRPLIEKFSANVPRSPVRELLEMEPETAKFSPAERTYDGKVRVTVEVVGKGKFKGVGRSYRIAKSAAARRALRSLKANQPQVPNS
* hit, by the source's call.

SMILES	Dicer processing
COc1ccc(/C=C2/N=C(c3ccccc3)N(Cc3ccc(F)cc3)C2=O)cc1	3.9*
Cc1noc(-c2ccccc2)c1NC(=O)Nc1ccc2sccc2c1	0.17
Nc1ccc(S(=O)(=O)Nc2cnc3ccccc3n2)cc1	0.88
CCOC(=O)Cn1c(-c2ccccn2)nc2ccccc21	-0.59
Cc1cc(NC(=O)c2ccc(F)cc2)c([N+](=O)[O-])cc1C	-0.61
CCOC(=O)c1c(COc2ccccc2)oc2ccc(O)cc12	1.5
Cc1cc(C)c(S(=O)(=O)Nc2cc(Cl)c3oc(=O)sc3c2)c(C)c1	12*
CCN1C(=O)C(O)(CC(=O)c2ccc(C)cc2C)c2cc(Br)ccc21 (centres undefined)	0.84
COC(=O)c1c(NC(=O)c2ccccc2Br)sc2c1CCC2	1.4
CCOCCOC(=O)C1=C(C)NC2=C(C(=O)CCC2)C1c1ccc(C)cc1 (centres undefined)	0.1
NC(=O)Cn1c(SCCOc2ccc(Cl)cc2)nc2ccccc21	2.3
Cc1[nH]n(-c2ccccc2)c(=O)c1N=Nc1ccc(C#N)cc1	-0.73
N/C(=N\OC(=O)C1CCCS1)c1ccc(C(F)(F)F)cc1 (centres undefined)	0.19
CC1CCN(C(=O)Cn2cc(C(=O)C(C)(C)C)c3ccccc32)CC1	1.2
CS/C(N)=N\N=C(/C)c1cc2ccccc2o1	0.04
COc1c(Cl)cc(Cl)c(OC)c1C(=O)NC(=O)Nc1c(Cl)cc([N+](=O)[O-])cc1Cl	-1
CCOC(=O)c1c(NS(=O)(=O)c2ccc(OC)c(OC)c2)sc2c1CCC2	-1.3
COc1cccc(Cc2nnc(-c3ccc(-c4cccs4)s3)o2)c1	-1.2
O=C(NC(Sc1ncccn1)C(=O)c1ccccc1)c1ccccc1 (centres undefined)	-0.62
OCCN(CCO)c1ncnc2c1sc1nc(N3CCOCC3)c3c(c12)CCCC3	-0.37
Cc1ccc2oc(=O)n(Cc3ccc(F)cc3)c2c1	0.33
COc1ccc(-c2nc3cc(OC)c(OC)cc3c(=O)o2)cc1	2
O=C(COc1ccc(Cl)cc1)Nc1c[nH]c(=O)[nH]c1=O	4.1*
CCOC(=O)C1=C(C)NC2=C(C(=O)CC(C)(C)C2)C1c1ccc(F)cc1 (centres undefined)	0.51
O=C(Cn1c(=O)oc2ccccc21)Nc1nnc(SCc2ccccc2)s1	3*
SMILES	Dicer processing
COc1cc2c(cc1OC)CN(C(=O)c1ccco1)CC2	5*
CC1(C)C(=O)N(CCN2CCC(C(=O)c3ccc(F)cc3)CC2)c2ccccc21	0.04
CCOC(=O)/C(C#N)=C/Nc1ccn(C)n1	-0.05
O=C(O)c1nccnc1C(=O)NCc1csc2ccccc12	1.4
Cc1cc(Cc2ccc(N)c(C)c2)ccc1N	1.1
O=C1CC(c2ccccc2)CC2=C1C(c1cccc(O)c1)Nc1ccccc1N2 (centres undefined)	0.93
CC1=NN(c2ccc(N=Cc3ccc(Cl)c(Cl)c3)cc2)C(=O)C1	-5.8
CC(C)N(C(=O)CSc1nc2ccccc2s1)c1ccccc1	-0.03
N#Cc1ccc(C2NC(=O)c3ccccc3N2)cc1 (centres undefined)	-1.5
CCCC1CC(C)(c2csc(Cc3ccc(OCC)cc3)n2)OC1=O (centres undefined)	4.9*
COC(=O)C1=C(C)NC2=C(C(=O)CC(C)(C)C2)C1c1cc(OC)ccc1OC (centres undefined)	-0.9
NC(=O)C1CCN(C2CC(=O)N(c3ccccc3)C2=O)CC1 (centres undefined)	-3.1
CC(=O)Nc1cccc(-n2nnc(SCC(=O)c3ccc4c(c3)OCCCO4)n2)c1	3.1*
O=C1C2C(c3ccccc3)OC3(C(=O)c4ccccc4C3=O)C2C(=O)N1c1ccccc1 (centres undefined)	0.05
FC(F)(F)c1cc(NC(=S)NNc2ccccc2)cc(C(F)(F)F)c1	10
Cc1nc(N=Nc2ccc(C(=O)O)cc2)c(COP(=O)(O)O)c(C=O)c1O	-1.7
CCCc1cc2c(=O)c(-c3ccc4c(c3)OCCO4)coc2cc1O	0.45
CC(Oc1c(Cl)cccc1Cl)C1=NCCN1 (centres undefined)	-0.2
O=C1CCC(c2ccccc2)C(O)=C1C=Nc1ccc(Cl)cc1 (centres undefined)	1.6
COc1cc(C2c3c(oc4ccccc4c3=O)C(=O)N2Cc2ccccc2Cl)ccc1O (centres undefined)	3.2*
S=C(NCCc1ccccn1)c1ccccc1	-1.9
COc1ccc(Nc2cc(-c3ccccc3)nc3ncnn23)c(OC)c1	3.7*
COC(=O)C1=C(C)NC2=C(C(=O)CC(C)(C)C2)C1c1ccc(O)cc1 (centres undefined)	3.5
O=[N+]([O-])c1ccc(NS(=O)(=O)c2ccc(-c3ccc(S(=O)(=O)Nc4ccc([N+](=O)[O-])cc4)s3)s2)cc1	5.3*
CC1(C)CC(=O)C2=C(C1)Nc1ccccc1NC2c1ccc2c(c1)OCO2 (centres undefined)	-0.62
Cn1nc(-c2ccc(Cl)cc2)cc1NC(=O)Nc1ccc(OCc2ccccc2)cc1	-0.67
N#C/C(=C\c1c(F)cccc1Cl)S(=O)(=O)Cc1ccco1	-2.5
O=C1CCCc2nc(Nc3nc(-c4ccccc4)c4ccccc4n3)ncc21	0.33

Screens: PubChem, Center for Chemical Genomics, University of Michigan
